# Inconclusive results are not listed. A number with no mark means an inactive call. Calls follow the shape of the dose curve; as a rule, active = well fitted activation curve with a large enough effect in the repeat runs; inconclusive = weak or mixed curves; inactive = flat fitted curve, though single readings scatter.
# Assay: A CellTox Green Cytotoxicity Assay to monitor cytotoxicity in HepG2 cells - 40 hour (AID 1224879); also: nearly all actives have a fitted effect of over 40% in size
# Details: CellTox Green fluorescence; series mostly up to 76.8 µM; cytotoxicity increase: at the top concentration
# Description: National Center for Advancing Translational Sciences [NCATS]
# NIH Chemical Genomics Center [NCGC]
# U.S. Environmental Protection Agency [EPA]
# National Institutes of Environmental Health Sciences [NIEHS]
# National Toxicology Program [NTP]
# Cell-based models are critical for drug discovery. Determining the natural cytotoxic effects resulting from test compounds is an essential research activity. A CellTox Green Cytotoxicity Assay to monitor cytotoxicity in real time of continues cell culture during 40 hours of the compound treatment was used to screen Tox21 10K library compounds in HepG2 cells. CellTox Green Cytotoxicity Assay is a nonlytic, homogeneous, biofluorescent method to measure cytotoxicity in cell culture after experimental manipulation. The assay system uses a proprietary asymmetric cyanine dye that is excluded from viable cells but preferentially stains the dead cell's DNA. […] Viable cells produce no appreciable increases in fluorescence. Therefore, the fluorescence signal produced by the binding interaction with dead cell DNA is proportional to cytotoxicity.
# The mixture of HepG2 cell suspension and reagents were dispensed at 600cells/6 ul/well in 1536-well tissue culture treated black solid bottom plates using a Multidrop dispenser. After the assay plates were incubated at a 37 C/5% CO2 incubator for 5 hours, 23 nL of compounds dissolved in DMSO, positive and negative controls was transferred to the assay plate by a pintool work station. The plates were incubated at 37 C for 40 hours. The fluorescence intensity were measured at 0h, 8h, 16h, 24h, 32h and 40h time points using ViewLux plate reader during compound treatment.
# % is scaled to controls: 0 for no effect and ±100 for the full control effect.
row,SMILES,cytotoxicity increase
1,CCNS(=O)(=O)c1ccc(C)cc1,1.99%
2,COc1ccnc(CS(=O)c2nc3cc(OC(F)F)ccc3[nH]2)c1OC (stereo not given),4.32%
3,C=C(C)C(=O)OCC(O)CO (stereo not given),-8.81% [at 35.3 µM]
4,CC(=O)N1C[C@H](O)C[C@H]1C(=O)O,-19.1% [at 35.3 µM]
5,C[N+]1(CC2COC(c3ccccc3)(c3ccccc3)O2)CCCCC1 (stereo not given),-0.954% [at 15.8 µM]
6,CN1CCC(=C2c3ccccc3CCc3cccnc32)CC1,-0.839% [at 35.3 µM]
7,CC(=O)c1ccccc1[N+](=O)[O-],-0.414%
8,CC/C=C\CCOC(C)OCC (stereo not given),-5.4% [at 35.3 µM]
9,O=C1NC(=O)C2CC=CCC12 (stereo not given),15.3%
10,CC1=C(C/C=C(\C)CCC[C@H](C)CCC[C@H](C)CCCC(C)C)C(=O)c2ccccc2C1=O,2.97% [at 35.3 µM]
11,CCO[Si](OCC)(OCC)c1ccccc1,-14.2%
12,CC(CC=O)CC(C)(C)C (stereo not given),-1.04%
13,O=C1CCCCCCCCCCCCCCO1,19.5%
14,Nc1ccn([C@@H]2O[C@H](CO)[C@@H](O)C2(F)F)c(=O)n1,23.6% [at 35.3 µM]
15,C=CCCC(=O)O,9.25%
16,CC(=O)c1cnccn1,18%
17,Cc1nc2ccc(CN(C)c3ccc(C(=O)N[C@@H](CCC(=O)O)C(=O)O)s3)cc2c(=O)[nH]1,2.99% [at 35.3 µM]
18,CCOC(=O)COC(=O)c1ccccc1C(=O)OCC,-10.4%
19,CCCCCC(=O)OCCc1ccccc1,-0.4%
20,O=[N+]([O-])c1ccc(/C=N\O)o1,-8.91% [at 35.3 µM]

row,SMILES,cytotoxicity increase
1,CCCO[Si](OCCC)(OCCC)OCCC,0.633%
2,CCCc1ncc(C[n+]2ccccc2C)c(N)n1,-5.87% [at 35.3 µM]
3,CC(=O)Oc1cccc(C)c1,1.61% [at 35.3 µM]
4,COc1cc(-c2ccc(=O)[nH]n2)ccc1OC(F)F,-0.419% [at 35.3 µM]
5,N[C@H](C(=O)O)[C@@H](O)c1ccc(O)c(O)c1,-6.95% [at 35.3 µM]
6,COc1cc(C)nc(-n2nc(C)cc2OC)n1,-5.09% [at 35.3 µM]
7,O=C(O)Cc1csc(-c2ccc(Cl)cc2)n1,-1.37% [at 35.3 µM]
8,NC(=O)N1c2ccccc2CC(=O)c2ccccc21,-7.35% [at 35.3 µM]
9,O=Cc1cccc(Br)c1,1.73%
10,NC(=O)Cc1cccc2ccccc12,-0.641%
11,Cc1ccc(C(=O)Nc2ccc(S(=O)(=O)O)c3cc(S(=O)(=O)O)cc(S(=O)(=O)O)c23)cc1NC(=O)c1cccc(NC(=O)Nc2cccc(C(=O)Nc3cc(C(=O)Nc4ccc(S(=O)(=O)O)c5cc(S(=O)(=O)O)cc(S(=O)(=O)O)c45)ccc3C)c2)c1,5.85% [at 35.3 µM]
12,COC(=O)C1=C(C)NC(C)=C(C(=O)OC(C)C)C1c1cccc2nonc12 (stereo not given),-1.07% [at 35.3 µM]
13,CC(C)(CCC(=O)O)C(=O)O,3.17%
14,O=[N+]([O-])c1cncn1CCN1CCOCC1,16.9% [at 35.3 µM]
15,CC1(C)OC[C@@H](COC(=O)CCc2ccc(OC[C@@H](O)CNCCNC(=O)N3CCOCC3)cc2)O1,-5.75% [at 35.3 µM]
16,CCCC[N+](C)(CCCC)CCCC,-6.22%
17,CCCCCC(C)N (stereo not given),-14.8% [at 35.3 µM]
18,CC(C)(C)OC(=O)c1cccc(N)c1,0.528%
19,CCCCCCCCCCCCSC,-2.56%
20,Cc1ccc(C(=O)c2ccccc2)cc1,21.5%

# Reference: PubChem BioAssay (Tox21)
